According to article PMC7819943, “Rice protein-binding microarrays: a tool to detect cis-acting elements near promoter regions in rice”:
Over roughly 35,000 sequences, “fluorescence intensity (a.u.)” has its median near 10,000; the highest 2% begin near 52,000. What follows is part of a selection rich in the highest values, with near analogues and random picks from the rest.

molecular target: T1, OsWOX13 (Oryza sativa, UniProt Q5QMM3 1-267); experiment: protein-binding microarray (RPBM); PBS, 2% BSA, 51.3 ng/ul salmon testes DNA, 50 uM zinc acetate, 200 nM TF, 25 C, 1 h; high values mean tight binding; conditions: protein: recombinant; tags: N-terminal polyhistidine and DsRed monomer fusion (pET32a); label: CyDye5-dUTP incorporated in the synthesized complementary strand; 3' TTTTT single-stranded linker to array surface; dsDNA, one strand shown
T1 sequence: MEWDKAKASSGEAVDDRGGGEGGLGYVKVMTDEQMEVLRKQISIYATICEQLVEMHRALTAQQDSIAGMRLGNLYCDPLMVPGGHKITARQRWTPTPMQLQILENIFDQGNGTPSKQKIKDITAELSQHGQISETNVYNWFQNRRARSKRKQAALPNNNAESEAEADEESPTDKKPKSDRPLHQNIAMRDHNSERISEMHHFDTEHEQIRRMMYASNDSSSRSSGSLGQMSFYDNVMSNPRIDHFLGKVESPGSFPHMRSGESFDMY
Outline: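 An Axon 4000B scanner gave the binding signal as per-feature fluorescence intensity in arbitrary units. This followed washing of a custom Agilent array that had been incubated for 1 h at 25 °C with 200 nM protein in PBS, 2% BSA, salmon testes DNA and 50 µM zinc acetate. The proteins were transcription factors fused at the N-terminus to polyhistidine and DsRed, expressed in E. coli BL21-CodonPlus and purified on Ni–NTA.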

Sequence | binding signal
CACTAATTGATCAATTGCACAACAAATTGCTTGAATAACGCGGAGTCACCTAGTGCAG | 59900 fluorescence intensity (a.u.)
GTGCTCTTTAATTATCACTTTGTGCGCACTTTTCTTTGATCGGAGTCACCTAGTGCAG | 6410 fluorescence intensity (a.u.)
AAGCCAATTAAACAACCAGATACTCAAGTTATAACATAATCGGAGTCACCTAGTGCAG | 3700 fluorescence intensity (a.u.)
AATTAATTGTCTGATCAGTGATCTTTATTAACTGTCGACGCGGAGTCACCTAGTGCAG | 28400 fluorescence intensity (a.u.)
TTATTAATTGATAAAATATAGAAATATTGATTTATTGTTTCGGAGTCACCTAGTGCAG | 52500 fluorescence intensity (a.u.)
TGGAATTCATCTAATTATATCATTTTCCTCCATACTAGCTCGGAGTCACCTAGTGCAG | 3430 fluorescence intensity (a.u.)
TCGAAAATTGGTTTTGTTAATATACTAGGACTGATTTCAGCGGAGTCACCTAGTGCAG | 6190 fluorescence intensity (a.u.)
TCTAATTAGTAAACTGTAGTAGTGAGCAAATTGTACTAGACGGAGTCACCTAGTGCAG | 20900 fluorescence intensity (a.u.)
TAAATTTGATTCCATTTCCGTTGCCTGTTCATTTCGTCGACGGAGTCACCTAGTGCAG | 6090 fluorescence intensity (a.u.)
AATTGAAATAATTGGAAATTTTCATATTTATATATTAAACCGGAGTCACCTAGTGCAG | 5800 fluorescence intensity (a.u.)
TGTGACAAACAATGATTACCAAGCTTTTGGGGAAATATAGCGGAGTCACCTAGTGCAG | 16900 fluorescence intensity (a.u.)
GAAATAATTAATTAATTTAATTAATTGATTGACACAAGTACGGAGTCACCTAGTGCAG | 65000 fluorescence intensity (a.u.)
CAACAGATTAATGACATGTCAACAGCTGCATGCTCTAGCTCGGAGTCACCTAGTGCAG | 14200 fluorescence intensity (a.u.)
GTGACTGATTGACAGTATCAACCATCTAGTGTTAAGATAGCGGAGTCACCTAGTGCAG | 52800 fluorescence intensity (a.u.)
ATATAGTTACCAAAATTTGACAGCAAACTAAATGTAGCCACGGAGTCACCTAGTGCAG | 7890 fluorescence intensity (a.u.)
ATATCAATTAATGCTTCAAGATTAGCACCCATATTATATGCGGAGTCACCTAGTGCAG | 35100 fluorescence intensity (a.u.)
TGTCACATCACATCGATCATTGATTTCACTTTGATTCCTCCGGAGTCACCTAGTGCAG | 5220 fluorescence intensity (a.u.)
GCTAATTTATACAATAGTTGCTTACTATAGAATTAATGCACGGAGTCACCTAGTGCAG | 27200 fluorescence intensity (a.u.)
GAGCAATTAGGCTTAAAAGATTCGTCTCGCAAATTAGTCGCGGAGTCACCTAGTGCAG | 3540 fluorescence intensity (a.u.)

Sequence | binding signal
TGGAATTGATTATGATGCTGTTTCCTTCATGGGAGCTCTACGGAGTCACCTAGTGCAG | 31900 fluorescence intensity (a.u.)
CTACAATTTATCATAAACTTGATAAAATATAAACAAATTCCGGAGTCACCTAGTGCAG | 4240 fluorescence intensity (a.u.)
GCTTACAATTAATGATTACCTTTTCATAAAGATTATTATTCGGAGTCACCTAGTGCAG | 12400 fluorescence intensity (a.u.)
CTAGATGATTGGCTATCATCACCTGTTCACAATCTTATGTCGGAGTCACCTAGTGCAG | 61900 fluorescence intensity (a.u.)
AAGATTGGATTCGCTGCAATACCATCACTAAACTCGGCTTCGGAGTCACCTAGTGCAG | 12800 fluorescence intensity (a.u.)
ACTATTGGAGTATGGTGCGTGATTGTCCACAATTTATTCACGGAGTCACCTAGTGCAG | 3150 fluorescence intensity (a.u.)
CCAAATTCATTAAAATTAACAATAACAATTATATTTGTTTCGGAGTCACCTAGTGCAG | 10900 fluorescence intensity (a.u.)
CCAATAATAACACTGATCACTGATCAATCATGGCATCATGCGGAGTCACCTAGTGCAG | 16000 fluorescence intensity (a.u.)
AGAGATTATTGAATATTGTTGCGATGACTTATAATCTTATCGGAGTCACCTAGTGCAG | 5070 fluorescence intensity (a.u.)
GTATGATTGGTTATGTAAAGTTTGTTTCTTGTTCTAGAGGCGGAGTCACCTAGTGCAG | 58400 fluorescence intensity (a.u.)
ACAATTAATTTAATTAAATTGAGGTCAGCCATGCATGCAGCGGAGTCACCTAGTGCAG | 64800 fluorescence intensity (a.u.)
AGCAGCATAAATGCAATTAAATTTGTAGCAATCGAACATGCGGAGTCACCTAGTGCAG | 4680 fluorescence intensity (a.u.)
AATGATTAGAATTTGGTAAAGTAGAGGACAAAGATAAAATCGGAGTCACCTAGTGCAG | 7910 fluorescence intensity (a.u.)
TGGCACACTAATTAGGGAGAAAATCTCTATCTTGTGTTGTCGGAGTCACCTAGTGCAG | 9710 fluorescence intensity (a.u.)
GATTAAGATTTTATCCGATTGATGATGCGCCGTAGCAGTGCGGAGTCACCTAGTGCAG | 8650 fluorescence intensity (a.u.)
TTATTAGATGATGATTATTTTGAGAAGGTTTCTTAGGATGCGGAGTCACCTAGTGCAG | 12900 fluorescence intensity (a.u.)
CTGTGAATTGATTCATCTCTCACACATGGTTCTCCACTATCGGAGTCACCTAGTGCAG | 9680 fluorescence intensity (a.u.)
CACATTGACCAAAATTTAATGTTTGTTTCCTACTAGTGTGCGGAGTCACCTAGTGCAG | 4440 fluorescence intensity (a.u.)
GTCTTCAAATTATATTAGTTATAACTATAGTTCACACAATCGGAGTCACCTAGTGCAG | 4610 fluorescence intensity (a.u.)

Sequence | binding signal
TTGACATAATATAATCATGTGATATCTTATTGTAAAGATTCGGAGTCACCTAGTGCAG | 10400 fluorescence intensity (a.u.)
TAGTTAATTGTGCCAAACAAAATTCAAAATTAAGACATCTCGGAGTCACCTAGTGCAG | 33000 fluorescence intensity (a.u.)
TTAAATTGTTAATACCTCTGTATATCATCCGATCTACGTACGGAGTCACCTAGTGCAG | 19600 fluorescence intensity (a.u.)
TTGATGTGCAATAATTAACGAGAGAAGAGTTTTCCCATAGCGGAGTCACCTAGTGCAG | 10300 fluorescence intensity (a.u.)
ATAATTTGCTAATACTTAATTAATCACGTGTTAATGGATCCGGAGTCACCTAGTGCAG | 36600 fluorescence intensity (a.u.)
AAATGATTGAATCCTAGAAACTCTGACCTATACAAGTGGTCGGAGTCACCTAGTGCAG | 60500 fluorescence intensity (a.u.)
CACGATGATTGTTTGTATATGGAAACACCAAAATGGTCTACGGAGTCACCTAGTGCAG | 54700 fluorescence intensity (a.u.)
CTTTAAAATTAATTAAATTTGAAAATTAGTAACGAGGGGACGGAGTCACCTAGTGCAG | 26700 fluorescence intensity (a.u.)
ACGGGGTTGCGGTAATTTTAATTGGGCCGAAATGTGATTCCGGAGTCACCTAGTGCAG | 4130 fluorescence intensity (a.u.)
AACTAAACATAATCTTTGAAAAGTTTGATTTTGAACACGGCGGAGTCACCTAGTGCAG | 6770 fluorescence intensity (a.u.)
ACATAATTAGTTTATCTCTCCTCAAGCTGGTGCATCTCTCCGGAGTCACCTAGTGCAG | 31200 fluorescence intensity (a.u.)
AAATAAATTAATATAACTTATAAAGCAGCTTTTGTATAATCGGAGTCACCTAGTGCAG | 13600 fluorescence intensity (a.u.)
TGTGGGATGGATTTGTGGTGATTGAGAGGGTTTGAAAGGGCGGAGTCACCTAGTGCAG | 15700 fluorescence intensity (a.u.)
AAAATTAAATGCGATCAATCAGAGCCGTCCATATCTCTGCCGGAGTCACCTAGTGCAG | 33400 fluorescence intensity (a.u.)
TAATCAATTAAGAAATTAATTAATCCTTTGCTCCCTGATTCGGAGTCACCTAGTGCAG | 54400 fluorescence intensity (a.u.)
GTTTGATTGCACATTATGTCCTTGGAGTTCTTCAACATAGCGGAGTCACCTAGTGCAG | 55700 fluorescence intensity (a.u.)
TGGAATGATGTTGGGATTGATGGATGGATGTATGTTTTGTCGGAGTCACCTAGTGCAG | 15300 fluorescence intensity (a.u.)
GTAAAAGTTAATTGATTTGTTTATACCCTCAAATAGCCATCGGAGTCACCTAGTGCAG | 58700 fluorescence intensity (a.u.)
